Shown are actives, neighbours in structure and some others; about 2.2% of the full set was active somewhere.
TRPM1 prom inh – inhibitors of MITF-driven TRPM1 promoter in melanoma cells | SK-MEL-5 TRPM1 promoter luciferase, 24 h | inhibition, % at 12.5 µM | hit rate 0.83% among 330,000 | AID 488899;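 active = mean inhibition across replicates of 60% or more, whatever share of single replicates reaches that level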
Shn3 3UTR inh – reduces Shn3 3'UTR luciferase signal in osteoblasts; Clone20 osteoblast Shn3 3'UTR firefly luciferase, 24 h; inhibition, % at 12.5 µM; hit rate 0.52% among 360,000; AID 588674;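 active = mean inhibition of at least 75% with every replicate also reaching 75%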;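 also: 0% = median of neutral control wells and 100% = pilot-screen positive control compound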
PAX8 reporter – PAX8 transcriptional activity inhibition; RMG-I TPO-luciferase reporter, SteadyGlo, 24 h; inhibition, % at 12.6 µM; hit rate 1.2% among 360,000; AID 652154;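 active = mean replicate inhibition at least 60% with every replicate also reaching 60%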;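 also: luciferase light reporting Pax8 driven TPO promoter activity; plate controls were median of neutral control wells for no effect and mitoxantrone controls for full effect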
LGR2 antag – inhibitors of bursicon-induced Drosophila LGR2 receptor cAMP signaling | AID 720647 | inhibition, % at 9.99 µM | hit rate 0.35% among 380,000 | HEK293 LGR2, CRE-luciferase, bursicon-stimulated, 4 h;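 active = drop in luminescence signal, shown as inhibition above about 50% in the replicate tests, limit read from the data, passing the limit was not always enough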;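 also: agonist challenge used bursicon conditioned medium at about half maximal strength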
EWS-Fli block – inhibitors of EWS/Fli oncoprotein transcriptional activity; hit rate 0.67% among 350,000; inhibition, % at 12.6 µM; A673 NR0B1-luciferase reporter, viability-normalised;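 active = mean inhibition of at least 50% after viability correction, with every replicate also passing that limit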;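 also: firefly luciferase signal divided by Alamar Blue viability fluorescence both relative to DMSO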
EBV LMP1 NFkB – Epstein-Barr LMP1 NF-kappaB reporter inhibition; AID 504558; hit rate 0.69% among 350,000; inhibition, % at 12.5 µM; LMP1-induced NF-kappaB luciferase reporter cells, luminescence; in the data active = inhibition above about 41%;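 also: 0% = neutral control wells and 100% = reference inhibitor control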
The depositor's hits bear a star; u = inconclusive; x = not tested or not shown.

SMILES	TRPM1 prom inh	Shn3 3UTR inh	PAX8 reporter	LGR2 antag	EWS-Fli block	EBV LMP1 NFkB
O=C(CS(=O)(=O)c1ccccc1)CS(=O)(=O)c1ccccc1	x	x	2	-4	-2	x
C[C@@H]1CN([C@@H](C)CO)C(=O)c2c(c3ccccc3n2C)-c2ccccc2CO[C@@H]1CN(C)S(=O)(=O)c1ccc(C(F)(F)F)cc1	x	x	97*	u	9	x
COc1ccc(-c2cc(NC=O)c3ncc(-c4cc(OC)c(OC)c(OC)c4)n3c2)cc1	x	-1	72*	-25	42	x
C[C@@H]1CN([C@@H](C)CO)C(=O)c2cc(NC(=O)Nc3cccc4ccccc34)ccc2O[C@@H](C)CCCCO[C@H]1CN(C)CC1CCCCC1	x	x	-21	9	91*	x
O=c1c(Br)c(Br)cnn1-c1ccccc1	92*	98*	107*	5	u	2
Cc1[nH]n(-c2ccccc2)c(=O)c1N=Nc1ccc(C(=O)O)cc1	-8	-7	17	-11	-2	-12
CC12C(=O)N(c3nccs3)C(=O)C1(C)C1CCC2O1 (stereo unspecified)	x	-12	-10	-7	8	x
COc1ccc2c3c(n(C)c2c1)[C@H](CO)N(Cc1ccccc1)CC31CCN(S(=O)(=O)c2ccc(C)cc2)CC1	x	x	84*	23	42	x
Cc1ccc2c(c1)CCCN2C(=O)CCc1nc2ccccc2c(=O)[nH]1	x	-3	20	16	65*	5
COCCN(CC(=O)NC1CCCCC1)C(=O)/C=C/C(=O)c1ccc(OC)cc1O	94*	98*	91*	u	39	17
C/C=C/c1ccc2c(c1)O[C@@H](CN(C)S(=O)(=O)c1ccc(F)cc1)[C@@H](C)CN([C@@H](C)CO)S2(=O)=O	x	x	8	-14	-1	x
CCC(=O)N1C[C@H](O)COC[C@@H]2O[C@@H](CC(=O)NCC3CCCCC3)CC[C@H]21	x	x	-52	6	-6	x
O=C(Nc1ccc(NC(=O)c2ccco2)nc1)c1ccccn1	-12	-18	-10	x	x	16
CO[C@@H]1CN(C)C(=O)c2cc(NC(=O)C3CC3)ccc2OC[C@@H](C)N(C(=O)c2ccccc2F)C[C@H]1C	x	x	-8	5	5	x
COc1ccc2c3c(n(C)c2c1)[C@@H](CO)N(C)CC31CN(C(=O)c2ccccc2F)C1	x	x	x	3	-7	x
CN1CCN(C(=O)[C@@H]2[C@@H](CO)[C@@H]3Cn4c(ccc(-c5cncnc5)c4=O)[C@@H]3N2CC2CC2)CC1	x	x	x	-2	4	x
CC(C)=CCc1cc([C@@H]2COc3c(ccc4c3C=CC(C)(C)O4)C2)c(O)cc1O	30	92*	x	14	12	17
CC=Cc1ccc2n(c1=O)C[C@H]1[C@H](CO)[C@@H](C(=O)NCCC)N(C(=O)CC3CC3)[C@@H]21 (mixture of isomers)	x	x	-8	-10	0	x
O=C(COc1cccc(NC(=O)c2ccccc2)c1)c1ccc(F)cc1	0	-12	69*	-10	-10	-5
CCCNC(=O)c1ccc2nc(-c3ccccc3)c(-c3ccccc3)nc2c1	-1	1	x	x	x	-21
COCCn1c(C)cc(C(=O)CSc2nc3ccccc3s2)c1C	9	26	-7	61*	x	10
CN(C)CCC1(C2=CCCC2)CC/C(=C/c2ccc(Cl)cc2)C1=O (stereo unspecified)	-10	9	36	69*	-2	9
O=C(Nc1cc(F)ccc1F)N1CC(=O)N2[C@H](CO)[C@H](c3ccc(-c4cccnc4)cc3)[C@H]2C1	x	x	x	6	x	x
CCOc1cc(Br)cc(/C=N/NC(=O)c2cccnc2)c1O	49	92*	32	24	3	68*
Cn1c(Cn2cnc([N+](=O)[O-])n2)nnc1SCC(=O)Nc1ccccc1	-15	-5	81*	-1	-3	1
SMILES	TRPM1 prom inh	Shn3 3UTR inh	PAX8 reporter	LGR2 antag	EWS-Fli block	EBV LMP1 NFkB
Cn1cnnc1Sc1nc([N+](=O)[O-])nn1C	11	-5	-2	-9	-6	-1
COc1cc(Cl)cc(C(c2c(C(=O)O)[nH]c3ccccc23)c2c(C(=O)O)[nH]c3ccccc23)c1O	19	-1	34	-10	-4	48*
Cc1ccc(-c2cc3nc(-c4ccccc4)cc(N)n3n2)cc1	-61	-84	-185	x	x	-24
CCC(=O)NC(C)c1cc(Cl)c2cccnc2c1O (stereo unspecified)	15	91*	-4	13	4	11
COc1cccc(CNC(=O)C[C@@H]2CC[C@@H](NC(=O)C3CC3)[C@@H](CO)O2)c1	x	x	1	-1	2	x
Cc1noc(C)c1NC(=O)Nc1ccc2c(c1)C(=O)N([C@H](C)CO)C[C@@H](C)[C@H](CN(C)C(=O)Nc1ccc(F)cc1)OCCCC[C@H](C)O2	x	x	8	3	4	x
O=C1C=C(NCc2ccccc2)c2ccccc2C1=O	104*	37	77*	96*	44	-12
O=C(C[C@@H]1CC[C@@H]2[C@H](COC[C@H](O)CN2Cc2ccc(Oc3ccccc3)cc2)O1)N1CCN(c2ccccc2)CC1	x	x	62*	20	7	x
C[C@H]1CN([C@@H](C)CO)C(=O)Cc2cc(NS(=O)(=O)c3ccc(Cl)cc3)ccc2O[C@@H]1CN(C)Cc1ccc(Oc2ccccc2)cc1	x	x	48	16	60*	x
C[C@@H]1CN([C@H](C)CO)C(=O)c2cc(NS(=O)(=O)c3cn(C)cn3)ccc2O[C@@H](C)CCCCO[C@@H]1CN(C)S(=O)(=O)c1ccccc1	x	x	20	-11	-4	x
COc1ccc2c3c(n(C)c2c1)[C@H](CO)N(C(=O)CN(C)C)CC31CN(C(=O)C2CCC2)C1	x	x	x	-4	13	x
O=C1c2cccc3c(O)ccc(c23)C(=O)N1c1ccc(Cl)cc1	55	2	102*	-18	26	60*
c1ccc2nc(-c3nc4ccccc4o3)ccc2c1	53	25	x	85*	x	5
CC(=O)NC(CCS(C)(=O)=O)C(=O)Nc1c(C)cccc1C (stereo unspecified)	-4	-8	16	8	1	3
CNC1=C(N(C(C)=O)c2ccc(Br)cc2)C(=O)c2ccccc2C1=O	107*	78	105*	13	x	25
CNC[C@@H]1OCCCC[C@H](C)Oc2ccc(N(C)C)cc2C(=O)N([C@@H](C)CO)C[C@@H]1C	x	x	-1	1	2	x
